Laboratory results reported in PubChem BioAssay (NCATS).
Results filed as inconclusive are left out. Activity calls are given as the source filed them. Calls follow the shape of the dose curve; as a rule, active = well fitted curve in the direction sought with a large enough effect; inconclusive = small, poorly fitted or top-dose-only effect, or another doubt; inactive = no such curve, though single readings can be large; an effect the other way counts as inactive or inconclusive.

Columns and labels:
[1] = target: Glutathione peroxidase 1 (Homo sapiens) (UniProt P07203); experiment: Primary qHTS Assay for Inhibitors of Recombinant Selenoprotein Glutathione Peroxidase 1 (GPX1) (AID 1845191); also: nearly all actives have a fitted effect of over 65% in size; as to activity, negative = inhibition: % is scaled to controls: 0 for no effect and ±100 for the full control effect
Outline: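 10 nM GPX1 + cpd, 30 min RT; start w/ 1 mM GSH, 0.5 mM cumene hydroperoxide, 0.5 mM NADPH, 100 nM GR, 0.01% BSA; buffer 50 mM Tris-HCl pH 7.5, 2 mM EDTA, 150 mM NaCl; Fl 340/450, 0 & 15 min.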

[2] = target: Phospholipid hydroperoxide glutathione peroxidase GPX4 (Homo sapiens) (UniProt P36969); experiment: Primary qHTS Assay for Inhibitors of Recombinant Selenoprotein Glutathione Peroxidase 4 (GPX4) (AID 1845192); also: nearly all actives have a fitted effect of over 65% in size
Outline: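 NADPH consumption, followed by fluorescence at 340/450 nm between 0 and 15 min, reports GPX4 activity via coupled glutathione reductase (100 nM). Enzyme 200 nM was pre-exposed to compound 30 min; 0.5 mM cumene hydroperoxide and 1 mM GSH served as substrates.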

[3] = target: Luciferin 4-monooxygenase (Photinus pyralis) (UniProt P08659); experiment: Primary firefly luciferase (FLuc) qHTS assay for identification of artifact compounds. (AID 1845220); also: nearly all actives have a fitted effect of over 60% in size
Outline: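 Cell-free, 1536-well qHTS. Buffer pH 7.6 with 0.01% Tween-20 and 0.05% BSA; 10 uM D-luciferin, 10 uM ATP; 10 nM P. pyralis luciferase; luminescence after 5 min.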

[4] = system: Nanoluciferase (engineered Oplophorus gracilirostris luciferase); experiment: Primary Nanoluciferase (NLuc) qHTS assay for identification of artifact compounds. (AID 1845222);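 also: series mostly up to about 54 µM; 0% = DMSO and -100% = no enzyme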
Outline: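 Compounds are pinned into diluted (1:55) conditioned medium of NLuc-expressing S16 cells and held 15 min at room temperature protected from light. Nano-Glo substrate follows, and luminescence is read 5 min later.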

[5] = Primary redox qHTS assay for identification of artifact compounds. (AID 1845223);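 also: 0% = DMSO and 100% = reference compound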
Outline: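 Amplex Red (25 uM) and HRP (250 mU/mL) in HBSS, with compounds for 15 min, then 250 uM DTT for 30 min, room temperature, dark. Fluorescence 525/598 nm read; normalized to DMSO and 10 uM DA3003; Hill fit.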

Chain of Phospholipid hydroperoxide glutathione peroxidase GPX4 (Homo sapiens) (P36969 whole entry, looked up): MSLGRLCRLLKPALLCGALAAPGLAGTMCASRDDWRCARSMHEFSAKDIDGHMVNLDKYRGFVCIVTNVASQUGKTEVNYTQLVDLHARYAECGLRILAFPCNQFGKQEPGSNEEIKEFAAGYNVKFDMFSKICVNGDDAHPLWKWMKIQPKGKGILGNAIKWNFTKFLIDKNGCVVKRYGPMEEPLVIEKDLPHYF
Chain of Glutathione peroxidase 1 (Homo sapiens) (P07203 whole entry, looked up): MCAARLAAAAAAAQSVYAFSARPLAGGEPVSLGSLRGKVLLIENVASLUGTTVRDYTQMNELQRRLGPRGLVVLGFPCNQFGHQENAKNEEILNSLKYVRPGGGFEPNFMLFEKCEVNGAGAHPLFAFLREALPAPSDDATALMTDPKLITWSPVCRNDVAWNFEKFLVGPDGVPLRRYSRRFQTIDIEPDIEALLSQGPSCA

COc1cc(/C=C/C(=O)O)ccc1O[C@@H]1O[C@H](CO)[C@@H](O)[C@H](O)[C@H]1O[C@@H]1OC[C@](O)(CO)[C@H]1O
inactive: Potency [1] | Potency [2] | Potency [3] | Potency [4] | Potency [5]

CC1(C)CC[C@]2(C(=O)O[C@@H]3O[C@H](CO)[C@@H](O)[C@H](O)[C@H]3O)CC[C@]3(C)C(=CCC4[C@@]5(C)C[C@H](O)[C@H](O[C@@H]6OC[C@@H](O)[C@H](O)[C@H]6O)[C@@](C)(CO)C5CC[C@]43C)C2C1 (stereo partly specified)
inactive: Potency [1] | Potency [2] | outcome [3] inactive [at 11.6 µM] | activity, negative = inhibition [4] 3.66% [at 11.6 µM] | redox activity (% of DA3003) [5] 17.7% [at 11.5 µM]

O=C(O)c1ccnc(-c2cc(C(=O)NCCc3ccccc3)ccn2)c1
inactive: Potency [1] | Potency [2] | Potency [3] | Potency [4] | Potency [5]

CC(=O)OC/C(=C/C(=O)O)CC[C@@H]1C(CO)=CC[C@@H]2C(C)(C)CCC[C@@]12C
inactive: Potency [1] | Potency [2] | Potency [3] | Potency [4]

CCC(C)/C=C(C)/C=C/C1=CC2=C(Cl)C(=O)C(C)(O)C(=O)C2(O)C(OC)O1 (stereo unspecified)
inactive: Potency [1] | Potency [2] | Potency [3] | Potency [4] | Potency [5]

Cc1c(Cc2ccc3ccccc3n2)c2cc(F)ccc2n1CC(=O)O
inactive: Potency [1] | Potency [2] | Potency [3] | Potency [4] | Potency [5]

COC1OC(O)C2(CCC3(O2)C(C)CC2OC(=O)C4(C)CCCC3(C)C24)C1O (stereo unspecified)
inactive: Potency [1] | Potency [2] | Potency [3] | Potency [4] | Potency [5]

CC1(CO)CCCC2(C)C3COC(=O)C3=CC(O)C12 (stereo unspecified)
inactive: Potency [1] | Potency [2] | Potency [3] | Potency [4]

COc1cc2c(c(O)c1OC/C=C(\C)CC/C=C(/C)CCC=C(C)C)CN(C(CCC(=O)O)C(=O)O)C2=O (stereo unspecified)
inactive: Potency [1] | Potency [2] | Potency [3] | Potency [4] | Potency [5]

CC(O)/C=C/C1(O)C(C)C(O)C(O[C@@H]2O[C@H](CO)[C@@H](O)[C@H](O)[C@H]2O)CC1(C)C (stereo partly specified)
inactive: Potency [1] | Potency [2] | Potency [3] | Potency [4] | Potency [5]

COc1cc2c(cc1OC)N1C(=O)C[C@@]34C=CC[N@+]5([O-])CC[C@H]2[C@H](CC3)[C@@]145
inactive: Potency [1] | Potency [2] | Potency [3] | Potency [4] | Potency [5]

O=C(O[C@H]1[C@H](Oc2ccc(O)cc2CO)O[C@H](CO)[C@@H](O)[C@@H]1O)c1ccccc1
inactive: Potency [1] | Potency [2] | Potency [3] | Potency [4] | Potency [5]

C=CC(C)(O)CC/C=C(\C)C1CC=C(C)C(=O)O1 (stereo unspecified)
inactive: Potency [1] | Potency [2] | Potency [3] | Potency [4]

Cc1c(O)cc2c(c1O)COC1(O)CCCOC21 (stereo unspecified)
inactive: Potency [1] | Potency [2] | Potency [3] | Potency [4] | Potency [5]

CC1CCC2C(C(=O)O)=CC3(O)CC(C)(C)CC123 (stereo unspecified)
inactive: Potency [1] | Potency [2] | Potency [3] | Potency [4] | Potency [5]

O=C(/C=C/c1ccc(O)cc1)O[C@@H]1C[C@@](O)(C(=O)O)C[C@@H](O)[C@@H]1O
inactive: Potency [1] | Potency [2] | Potency [3] | Potency [4] | Potency [5]

COC(=O)[C@]1(Cc2ccc(O)c(CC=C(C)C)c2)OC(=O)C(O)=C1c1ccc(O)cc1
inactive: Potency [1] | Potency [2] | Potency [3] | Potency [4] | Potency [5]

COC(=O)C1=COC(O[C@@H]2O[C@H](CO)[C@@H](O)[C@H](O)[C@H]2O)C2C(C)C(=O)CC12 (stereo partly specified)
inactive: Potency [1] | Potency [2] | Potency [3] | Potency [4] | Potency [5]

OC[C@H]1O[C@@H](OC[C@H]2O[C@@H](OCc3ccccc3)[C@H](O)[C@@H](O)[C@@H]2O)[C@H](O)[C@@H](O)[C@@H]1O
inactive: Potency [1] | Potency [2] | Potency [3] | Potency [4] | Potency [5]

C=C1CC2C(C)(CCC(=O)O)C(C(C)(C)O)CCC2(C)C2(C(=O)OC)C(=O)C(C)(O)C(=O)C12C (stereo unspecified)
inactive: Potency [1] | Potency [2] | Potency [3] | Potency [4]

O=C1C(Cl)=C(N2CCOCC2)C(=O)N1c1ccc(Cl)c(Cl)c1
inactive: Potency [1] | Potency [2] | Potency [3] | Potency [4] | Potency [5]

NC1(c2ccc(NC(=O)c3ccnc(-c4cc(C(=O)O)ccn4)c3)cc2)CC1
inactive: Potency [1] | Potency [2] | Potency [3] | Potency [4] | Potency [5]

O=C(O)Cc1cn([C@@H]2OC[C@@H](O[C@@H]3O[C@H](CO)[C@@H](O)[C@H](O)[C@H]3O)[C@H](O)[C@H]2O[C@@H]2O[C@H](CO)[C@@H](O)[C@H](O)[C@H]2O)c2ccccc12
inactive: Potency [1] | Potency [2] | Potency [3] | Potency [4] | Potency [5]

COc1ccc(/C=C/C(N)=O)cc1OC
inactive: Potency [1] | Potency [2] | Potency [3] | Potency [4] | Potency [5]
